The text below walks through data of PubChem BioAssay (NCATS).

Several values for one entry are separate records, joined by “and”; a condition that tells them apart may be missing. Equal values may be shown once. Results filed as inconclusive are left out. Values without a mark were called inactive. Activity calls are given as the source filed them. The call rests on the fitted dose curve; in most records, active means well fitted curve in the direction sought with a large enough effect; inconclusive means small, poorly fitted or top-dose-only effect, or another doubt; inactive means no such curve, though single readings can be large; an effect the other way counts as inactive or inconclusive.

Assay [1] has as its target Cellular tumor antigen p53 (Homo sapiens) (UniProt P04637). The assay can be described thus: Primary qHTS for small molecule compounds that upregulate eGFP-tagged delta133p53alpha (in N-terminal) cells. (AID 2060322). Further: nearly all actives have a fitted effect of over 75% in size. Further: potency means the concentration at half of the fitted maximal effect.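 On activation: series mostly up to about 56 µM; 0% = DMSO vehicle and 100% = reference activator.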 The settings on record: NCI-H358 eGFP-delta133p53alpha fluorescence, 24 h; activation: hits give high values. The method, boiled down:
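NCI-H358 cells pre-induced 24 h with 10 ng/ml doxycycline to express N-terminal eGFP-delta133p53alpha, then dosed 24 h at 37C without doxycycline; fixed, Hoechst-stained, GFP intensity by laser scanning cytometry, normalized to DMSO (0%) and 57.5 uM 5-azacytidine (100%).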

A short description of assay [2]: qHTS for Inhibitors of the Aldehyde Dehydrogenase Family (ALDH1A2, ALDH1A3, ALDH2, ALDH3A1) (AID 2061307). Further: nearly all actives have a fitted effect of over 50% in size. On Potency: test system not described further here; potency means the concentration at half of the fitted maximal effect. A general note: In qHTS, concentration-response curves come from the screen itself.
For assay [3], the target named is Aldehyde dehydrogenase, mitochondrial (Homo sapiens) (UniProt P05091). The assay can be described thus: qHTS for Inhibitors of the Aldehyde Dehydrogenase Family (ALDH2) Primary screen (AID 2061308). Further: nearly all actives have a fitted effect of over 55% in size. Further: potency means the concentration at half of the fitted maximal effect.
The target in assay [4] is Retinaldehyde dehydrogenase 3 (Homo sapiens) (UniProt P47895). In words: qHTS for Inhibitors of the Aldehyde Dehydrogenase Family (ALDH1A3) Primary screen (AID 2061315). Further: potency means the concentration at half of the fitted maximal effect.
For assay [5] the target is unchanged. In words: qHTS for Inhibitors of the Aldehyde Dehydrogenase Family (ALDH1A3) Validation screen (AID 2061312). Further: nearly all actives have a fitted effect of over 45% in size. Further: potency means the concentration at half of the fitted maximal effect.
The target in assay [6] is Aldehyde dehydrogenase 1A1 (Homo sapiens) (UniProt P00352). In words: qHTS for Inhibitors of the Aldehyde Dehydrogenase Family (ALDH1A1) Confirmatory screens (AID 2061316). Further: nearly all actives have a fitted effect of over 65% in size. Further: potency means the concentration at half of the fitted maximal effect.
The nature of assay [7]: BET inhibitor-based combinations targeting novel dependencies in MECOM-rearranged (r) AML: SET-2 cell line (AID 2202231).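 Further: plate controls were DMSO treated cells for no effect and wells without cells for full effect; nearly all actives have a fitted effect of over 35% in size.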 The settings on record: SET-2 AML cells viability, CellTiter-Glo luminescence, 48 h; viability: hits give low values, series mostly up to about 46 µM. The method, boiled down: (§1)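 AML cell lines seeded at 500 cells/well, treated with 11-point dose curves for 48 h. Viability by CellTiter-Glo luminescence, normalised to DMSO and empty wells; activity expressed as AUC and per-cell-line Z-transformed AUC.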
(In general: In ATP-based viability assays light output follows the ATP content of the culture.)

Assay [8] can be described thus: BET inhibitor-based combinations targeting novel dependencies in MECOM-rearranged (r) AML: MV-4-11 cell line (AID 2202233).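 Further: plate controls were DMSO for no effect and blank wells for full effect; nearly all actives have a fitted effect of over 45% in size.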 The procedure, abridged:
(§2)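 Cells at 500/well were exposed for 48 hr to MIPE v5.0 drugs as 11-point dose curves. Viability was read by CellTiter-Glo luminescence and normalized to DMSO and empty-well controls. Activity was expressed as AUC and per-cell-line Z-AUC.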

A short description of assay [9]: BET inhibitor-based combinations targeting novel dependencies in MECOM-rearranged (r) AML: HNT-34 cell line (AID 2202234).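 Further: plate controls were vehicle wells for no effect and cell-free wells for full effect; nearly all actives have a fitted effect of over 35% in size.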 The procedure, abridged:
as §2

The nature of assay [10]: BET inhibitor-based combinations targeting novel dependencies in MECOM-rearranged (r) AML: UCSD-AML1 cell line (AID 2202235).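 Further: series mostly up to about 46 µM; plate controls were DMSO vehicle wells for no effect and blank wells for full effect; nearly all actives have a fitted effect of over 40% in size.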 The procedure, abridged: as §2
The nature of assay [11]: BET inhibitor-based combinations targeting novel dependencies in MECOM-rearranged (r) AML: AML-191 cell line (AID 2202236;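 further: plate controls were vehicle wells for no effect and wells without cells for full effect; nearly all actives have a fitted effect of over 35% in size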). The method, boiled down:
as §1

Assay [12] can be described thus: BET inhibitor-based combinations targeting novel dependencies in MECOM-rearranged (r) AML: AML-194 cell line (AID 2202237;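 further: plate controls were vehicle wells for no effect and wells without cells for full effect; nearly all actives have a fitted effect of over 40% in size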). The procedure, abridged:
as §1

In assay [13] the target is Retinaldehyde dehydrogenase 3 (Homo sapiens) (UniProt P47895). The assay can be described thus: qHTS for Inhibitors of the Aldehyde Dehydrogenase Family (ALDH1A3) Confirmatory screens (AID 2061311). Further: potency means the concentration at half of the fitted maximal effect; nearly all actives have a fitted effect of over 60% in size.
The target in assay [14] is Retinal dehydrogenase 2 (Homo sapiens) (UniProt O94788). In words: qHTS for Inhibitors of the Aldehyde Dehydrogenase Family (ALDH1A2) Confirmation screens (AID 2061314). Further: nearly all actives have a fitted effect of over 65% in size. Further: potency means the concentration at half of the fitted maximal effect.

What is called viability is a read-out of living cells in per cent, often relative to untreated cells.

Cellular tumor antigen p53 (Homo sapiens), sequence (P04637 whole entry, looked up): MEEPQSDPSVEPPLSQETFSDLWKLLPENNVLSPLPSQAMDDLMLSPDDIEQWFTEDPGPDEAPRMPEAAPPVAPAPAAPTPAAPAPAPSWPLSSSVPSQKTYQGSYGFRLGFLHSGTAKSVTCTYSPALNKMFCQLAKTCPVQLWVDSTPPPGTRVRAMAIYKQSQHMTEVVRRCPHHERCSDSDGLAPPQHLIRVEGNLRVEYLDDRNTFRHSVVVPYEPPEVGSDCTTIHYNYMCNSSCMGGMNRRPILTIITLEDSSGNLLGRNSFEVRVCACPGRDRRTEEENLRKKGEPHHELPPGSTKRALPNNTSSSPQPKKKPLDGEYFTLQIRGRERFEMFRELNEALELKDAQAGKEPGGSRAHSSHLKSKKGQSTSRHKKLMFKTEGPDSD

Consider `NC(=Nc1ccc(CCNCc2cccc(Cl)c2)cc1)c1cccs1`, for which, in assay [1], the activation was -11.9%. The Potency entry in assay [2], in assay [3] and in assay [4] was “inactive” throughout.

`COc1c2c(c(C)c3c1C(=O)OC3)OC1(C)CC(O)C34OC(OC)(CC(O)C3(C)C1C2)OC4(C)C` (stereo not drawn): in [1], the activation was -9.92%. Also, the Potency result in assay [2], in assay [3] and in assay [4] was “inactive” throughout.

Consider `Cc1nnc(C(=O)NC(C)(C)c2nc(C(=O)NCc3ccc(F)cc3)c(O)c(=O)n2C)o1`, for which, in [1], the activation was 12.2% and -3.35% and -11.5%. Besides, the Potency in [2] was 1.59 µM (active). The Potency result in [3], in assay [5], in assay [4], in [6], in assay [8] and in assay [9] was “inactive” each time. In addition, the Potency result in assay [10], in assay [11] and in [12] was “inactive” in each case. In [7], the viability was 118%.

Take `C=Cc1c(C)c2cc3[nH]c(cc4nc(cc5nc(cc1[nH]2)C(C)=C5CCC(=O)O)C(CCC(=O)O)=C4C)c(C)c3C=C`: the activation in assay [1] is -11.7% and -48.8%. Also, the Potency in [2] was 10.1 µM (active); in [13], 25.2 µM (active); in [6], 12.7 µM (active). Further, the Potency entry in assay [5] was “inactive”.

Take `CC(=O)N[C@@H](CC(=O)O)C(=O)N[C@@H](CCC(=O)O)C(=O)N[C@H](C(=O)N[C@@H](CC(=O)O)C(=O)Nc1ccc2c(C)cc(=O)oc2c1)C(C)C`: the Potency in assay [1] was 13.5 µM (active). Also, the Potency result in assay [2], in [3] and in assay [4] was “inactive” each time.

`COc1cc(C[C@H]2C(=O)OC[C@@H]2Cc2ccc(OC)c(OC)c2)ccc1O`: the activation in [1] was 19.6%. The Potency in assay [2] is 0.251 µM (active). Besides, the Potency result in assay [3] and in assay [4] was “inactive” throughout.

As to `CC/C=C/C(O)C(O)C1=C(C)C(=O)C2(O1)C(=O)NC(OC)(C(=O)c1ccccc1)C2O` (stereo not drawn), the activation in [1] was 15.3%. The Potency result in assay [2], in [3], in [14] and in [4] was “inactive” throughout.

Regarding `CC1CC(=O)[C@]2(O)C(C(=O)OCCc3ccc(O)c(O)c3)=CO[C@@H](O[C@@H]3O[C@H](CO)[C@@H](O)[C@H](O)[C@H]3O)[C@H]12` (stereo partly drawn), the activation in assay [1] was 6.87%. Moreover, the Potency entry in assay [2], in [3] and in [14] was “inactive” throughout. Also, the Potency in assay [6] was 12.3 µM (active).

With `CC(NC(=O)CC(=O)O)c1nc2ccccc2c(=O)[nH]1` (stereo not drawn), the activation in [1] was -5.36%. For the same molecule, the Potency entry in assay [2] and in [3] was “inactive” throughout. In assay [6], the Potency was 1.27 µM (active).

Turning to `CC[n+]1c(/C=C/C=C2/N(C)c3ccccc3C2(C)C)sc2ccccc21`, in assay [1], the activation was -26.3%. Besides, the Potency in assay [2] is 22.5 µM (active); in assay [13] it was 12.7 µM (active); in assay [14], 12.7 µM (active); in [6], 12.7 µM (active).

`Oc1ccc(O)cc1`: the activation in assay [1] is 17.5% and -0.402%. Besides, the Potency was 11.3 µM (active) in [2], 4.49 µM (active) in [13], 0.794 µM (active) in assay [5] and 11.3 µM (active) in assay [6].

Take `OC[C@H]1O[C@@H](Oc2ccc(O)c3cccc(O)c23)[C@H](O)[C@@H](O)[C@@H]1O`: the activation in assay [1] is -13%. In addition, the Potency in [2] is 7.83 µM (active); in assay [13] it was 0.985 µM (active); in assay [14] it was 2.47 µM (active); in assay [4] it was 1.78 µM (active).

As for `CCOC(=O)c1cnn(-c2ccc(NC(=O)C(Cl)=C(Cl)Cl)cc2)c1C(F)(F)F`, the Potency was 19 µM (active) in assay [1]; 4.47 µM (active) in assay [2]; 4.47 µM (active) in assay [3]; 7.08 µM (active) in assay [13]; 0.634 µM (active) in assay [14]; 4 µM (active) in assay [6]. Besides, the Potency entry in assay [4] is “inactive”.

With `O=C(C1OC1/C=C/c1ccc2c(c1)OCO2)N1CCCCC1` (stereo not drawn), the activation in assay [1] was -6.11%. For the same molecule, the Potency result in assay [2], in assay [3] and in [14] was “inactive” in each case.

For `O=C(O)c1cc(-c2c(-c3ccccc3)nn3ccccc23)n[nH]c1=O`, the activation in [1] was -0.333%. Further, the Potency result in assay [2], in assay [3] and in assay [4] was “inactive” each time.

On to `COc1ccc2c(OC)c3ccoc3nc2c1OC`, for which, in [1], the activation is -3.05%. For the same molecule, the Potency in assay [2] is 28.2 µM (active); in assay [13], 4 µM (active); in [14] it was 0.896 µM (active); in assay [6], 2.83 µM (active). Moreover, the Potency entry in assay [3] is “inactive”.

On to `CC[C@@H](Nc1c(Nc2cccc(C(=O)N(C)C)c2O)c(=O)c1=O)c1cc(C(C)C)co1`, for which, in [1], the activation was -2.39%. The Potency in assay [2] was 5.62 µM (active) and 7.08 µM (active). Besides, the Potency entry in assay [3], in assay [5], in assay [14] and in assay [6] was “inactive” in each case.

Regarding `COc1c(C(C)C)c(O)c(O)c2c1C(OC)[C@H]1OC(=O)[C@@]23CCCC(C)(C)[C@H]13` (stereo partly drawn), the activation in [1] is -1.79%. Further, in [2], the Potency entry was “inactive”. Besides, the Potency is 6.97 µM (active) in assay [13], 15.6 µM (active) in [14] and 2.82 µM (active) in assay [4].

Regarding `CC1=CCC2C(C)(CO)CCCC2(CO)C1CO` (stereo not drawn), in [1], the activation was -19.8%. Also, the Potency result in assay [2], in [3] and in assay [4] was “inactive” in each case.
